AGP1-GFP MLPCN: yeast TOR pathway AGP1-GFP modulation. S. cerevisiae AGP1-GFP multiplex flow cytometry, 3 h; GFP as percent of DMSO wells. GFP response vs DMSO, % at 10 µM. 320,000 tested, 0.02% active. AID 2066;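 active = GFP response relative to DMSO above a set limit, near screen average plus 3 SD, cut at about 150% in these data; inconclusive = fewer than 70 cells counted for the yeast strain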;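 also: median GFP channel fluorescence of the gated AGP1 strain per well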
LAP4-GFP MLPCN: alters LAP4-GFP fluorescence in TOR pathway yeast screen; AID 2023; S. cerevisiae LAP4-GFP multiplex, flow cytometry GFP, 3 h; median GFP as percent of DMSO wells; 320,000 tested, 0.34% active; GFP response vs DMSO, % at 10 µM;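 active = GFP response vs DMSO above a set limit, about the screen mean plus 3 SD, cut at about 150% in these data; inconclusive = under 70 cell events counted for the yeast strain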
CIT2-GFP yeast: yeast TOR pathway CIT2-GFP modulation | S. cerevisiae CIT2-GFP strain, flow cytometry, 3 h; 100 means same as DMSO wells | GFP response vs DMSO, % at 10 µM | 320,000 tested, 0.065% active | AID 2029;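 active = GFP response relative to DMSO above a set limit, near the screen mean plus 3 SD, cut at about 150% in these data; inconclusive = Fewer than 70 cells measured for a yeast strain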;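 also: ratio of well median GFP fluorescence to mean of DMSO wells on the plate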
MEP2 TOR yeast: alters MEP2-GFP fluorescence in TOR pathway yeast screen; S. cerevisiae MEP2-GFP strain, flow cytometry GFP, 3 h; 100% = DMSO control level; GFP response vs DMSO, % at 10 µM; 330,000 tested, 0.51% active; AID 2016;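 active = GFP response versus DMSO above a set limit, roughly screen mean plus 3 SD, cut at about 180% in these data; inconclusive = fewer than 70 cells counted for a yeast strain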;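 also: median GFP fluorescence of the barcode-gated MEP2-GFP cells per well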
RPL19A TOR yeast: modulators of TOR pathway RPL19A-GFP in S. cerevisiae. S. cerevisiae RPL19A-GFP strain, flow cytometry, 3 h; hits give low values. percent response vs DMSO, % at 10 µM. 330,000 tested, 0.3% active. AID 2025;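 active = percent response vs DMSO below 50%; inconclusive = fewer than 70 events counted for the yeast strain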;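 also: median channel GFP fluorescence of the barcoded RPL19A-GFP strain; ratio of sample median GFP to plate DMSO average so 100% = DMSO; lower means less RPL19A-GFP as with rapamycin TOR inhibition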
Starred values were filed as active, the others as inactive; u = inconclusive; x = no result shown; [ ] = another dose, or the depositor's remark. The list is not random: actives were taken first. Their share in the collection is about 0.93%.

SMILES	AGP1-GFP MLPCN	LAP4-GFP MLPCN	CIT2-GFP yeast	MEP2 TOR yeast	RPL19A TOR yeast
CCOC(=O)Cc1csc(NC(=O)CSc2nnc(-c3ccc(C)cc3)o2)n1	110	163*	145	206*	103
COc1ccc2[nH]c3ccccc3c2c1	99	105	113	105	101
CCCOC(=O)c1ccc(NC(=O)COC)cc1	25	95	u	188*[may fluoresce violet]	63
O=C(O)c1ccc(/C=C(\c2nc3ccccc3[nH]2)c2nc3ccccc3s2)cc1	28	108	u	223*[may fluoresce violet]	77
COc1ccc(N2CC(C(=O)Nc3c4c(nn3-c3ccccc3)CS(=O)(=O)C4)CC2=O)cc1 (stereo not given)	97	77	102	102	107
CCCc1cc(N2CCOCC2)n2nc(C)c(-c3ccccc3)c2n1	94	99	99	109	103
CC(=O)c1ccc(NC(=O)CN(C)CC(=O)Nc2cccc(F)c2)cc1	91	91	84	94	93
COc1ccc(-c2[nH]ncc2CN(CCO)Cc2cccs2)c(F)c1	103	129	118	198*	102
O=C(CSc1nnnn1-c1ccc(C(=O)O)cc1)NC1CCCCC1	103	96	105	99	103
O=[N+]([O-])c1cccnc1S(=O)(=O)c1ccccc1	104	128	102	96	98
CCN(CC)c1ccc2cc(-c3nc4ccccc4n3C)c(=O)oc2c1	93	108	88	100	97
O=C(/C=C/c1cccc([N+](=O)[O-])c1)c1ccco1	85	147	84	91	88
Cc1cc(C)nc(Nc2n[nH]c(COc3ccc4ccccc4c3)n2)n1	101	105	93	104	96
COC(=O)CCC(=O)OC1(C)C(=O)C=C2C=C(c3ccsc3)OC=C2C1=O (stereo not given)	94	94	87	104	102
COC(=O)C1CCN(C(=O)COC(=O)CCc2nc3ccccc3c(=O)[nH]2)CC1	105	122	100	199*	112
O=C(OC(c1ccc(NS(=O)(=O)c2ccccc2)cc1)(C(F)(F)F)C(F)(F)F)c1ccccc1	91	112	92	194*	98
COc1ccc2c(c1)C=Cc1ccccc1O2	96	150*	89	92	96
CC(=O)N1c2ccc(S(=O)(=O)N3CCC(C(=O)N4CCN(c5cccc(C(F)(F)F)c5)CC4)CC3)cc2CC1C (stereo not given)	100	95	103	102	99
Cn1c(=O)c2c(nc(SCCN3CCCCC3)n2Cc2ccccc2)n(C)c1=O	u	114	u	280*[may fluoresce violet]	23*[may fluoresce violet]
O=C(OCC(=O)N1CCCC1=O)c1ccc(F)c(S(=O)(=O)N2CCOCC2)c1	90	77	94	98	105
COc1ccc(CCn2c(=N)c(C(=O)NCC3CCCO3)cc3c(=O)n4cccc(C)c4nc32)cc1 (stereo not given)	101	93	100	104	98
Cc1ccc(N=Cc2nc(-c3ccco3)oc2O)cc1	91	119	92	95	91
CNC(=O)N(O)C1N(/N=C/c2c(F)cccc2Cl)C(=S)SC1(C)C (stereo not given)	15	72	u	244*[may fluoresce violet]	56
C=CCOc1ccc(C(=O)Nc2ccccc2C(=O)NCc2cccnc2)cc1	105	98	103	102	100
CCOc1ccc2nc(SCC(=O)NCC3CCCO3)c(C#N)cc2c1 (stereo not given)	49	112	93	211*	99
SMILES	AGP1-GFP MLPCN	LAP4-GFP MLPCN	CIT2-GFP yeast	MEP2 TOR yeast	RPL19A TOR yeast
CCCCOc1ccc(C(=O)N2CCN(c3ccc(N4CCOCC4)nn3)CC2)cc1	68	157*	70	79	78
CCN(CC)c1ccc(/C=C/c2nc3ccccc3s2)cc1	102	145	149	206*	111
Cc1cc(S(=O)(=O)c2ccc([N+](=O)[O-])cn2)ccc1Br	87	147	91	85	81
CC(C)OCCCn1c(=N)c(C(N)=S)cc2c(=O)n3ccccc3nc21	35	91	u	633*[may fluoresce violet]	48*[may fluoresce violet]
O=C1NC(=O)/C(=C\c2ccc(O)cc2O)S1	96	117	111	118	114
CC1C(=O)N(Cc2cccc(F)c2)c2ccccc2N1C(=O)c1ccccc1 (stereo not given)	u	97	u	263*[may fluoresce violet]	63
CCOC(=O)c1c(C)[nH]c(C(=O)COC(=O)c2[nH]c(C)c(C(C)=O)c2C)c1C	108	110	113	107	103
COC(=O)[C@H](Cc1ccccc1)NC(=O)c1ccc2ccccc2n1	90	85	89	93	96
COC(=O)CC1C(=O)NCCN1C(=O)CSc1nc2ccccc2c(=O)n1CC(C)C (stereo not given)	108	101	108	106	103
CC(=O)Nc1ccc(S(=O)(=O)N2CCCCC2c2cccnc2)cc1 (stereo not given)	90	84	73	93	92
Cc1ccc(S(=O)(=O)/N=C(/Nc2ccc(F)cc2F)c2ccc(F)cc2)cc1	90	94	100	110	99
COc1ccc(NC(=O)COC(=O)c2ccco2)c([N+](=O)[O-])c1	113	145	217*	202*	122
N#Cc1c(N)n(-c2ccc(C(=O)O)cc2)c2nc3ccccc3nc12	u	71	u	209*[may fluoresce violet]	58
O=C(O)c1cc(-c2c[nH]c3ccccc23)nc2cc3ccccc3cc12	u	69	u	636*[may fluoresce violet]	23*[may fluoresce violet]
CC(C)CN=Cc1c(O)c([N+](=O)[O-])cc2oc3c(c12)CCCC3	125	173*	119	134	107
Cc1ccc(NS(=O)(=O)c2ccc(C(=O)N3CCN(S(=O)(=O)c4ccccc4)CC3)cc2)cc1	102	97	102	96	100
C=CCn1c(=O)c2ccccc2n2c(SCC(C)=O)nnc12	95	80	88	98	96
CC(=O)c1cccc(NC(=O)Cn2c(=O)oc3cc(S(=O)(=O)N4CCCC4)ccc32)c1	102	90	89	101	101
CCN(CC)Cc1c(C(=O)N/N=C/c2cccc3ccccc23)nnn1-c1nonc1N	96	102	106	112	99
COc1ccccc1/C=C\C(=O)NCC(=O)N/N=C/c1ccc(O)cc1O	106	90	98	104	95
CCN1/C(=C/C=C/C=C/c2sc3ccccc3[n+]2CC)Sc2ccccc21	36	u	109	265*[may fluoresce red]	u
Cc1ccc(N2CC(C(=O)OCc3nnc(-c4ccccc4)o3)CC2=O)cc1 (stereo not given)	84	155*	75	92	96
O=C(NCc1cccnc1)c1cnc2n(c1=O)CCS2	114	188*	164*	250*	104
CSc1cccc(NC(=O)C2CCCN(S(=O)(=O)c3ccc(F)cc3)C2)c1 (stereo not given)	109	103	96	105	105
Cc1ccc(S(=O)(=O)c2ccc(Cl)cc2)cc1S(N)(=O)=O	103	91	112	105	100
N#C/C(=C\c1c(N2CCCCC2)nc2ccccn2c1=O)C(=O)NC1CCS(=O)(=O)C1 (stereo not given)	28	85	u	260*[may fluoresce violet]	53
